# From PubChem BioAssay AID1347423 (Functional Genomics Laboratory (NCATS/FGL), 2020)
# Hit rate of the full screen: of about 52,000 sequences, about 210 (0.4%) were called active. Many of the other results were omitted from the sample, so actives are more common in it than they were. A number with no mark means an inactive call.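 How the source made its calls: active means gene whose silencing raises cell survival under the drug, median off-target-corrected z-score across its silencing RNAs 2 or more; inactive means the rest.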
# Test: Resistance to Poly (ADP-Ribose) Polymerase inhibitor: Gene Identification via Genome-wide siRNA Screen
# Conditions: mouse BRCA2 R2336H ES cells, olaparib, CellTiter-Glo viability; active compounds read high
# Method in brief: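 Mouse BRCA2 R2336H ES cells were reverse-transfected with siRNA (20 nM final), treated at 48 h with 500 nM olaparib, and read by CellTiter-Glo after 72 h. Scores: MAD-based z per siRNA, median per gene, seed off-target correction.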
row,Sequence,z-score
1,GGAGAUGGUUGGAUCAUUCTT against D10Ertd610e,0.642
2,GGGCUAUAACCCUGAAGAUTT against Rarg,1.67 (active)
3,GGAUCUGAAGGAAUACUUUTT against 2400010G15Rik,2.14 (active)
4,GCUGGUGUCAUUAGACAGUTT against Npc1l1,-0.302
5,GGAAAGGACCACCUAAGUUTT against Pde6g,-2.22 (active)
6,CCAUAUCCGUAGGUAUAUCTT against Htr2a,1.02
7,GCUACUGAGUUAUAGAAAGTT against Olfr1316,0.323
8,GGAUUAAUUAAUACUUGGCTT against 3010033P07Rik,0.03
9,CCAUGCAUCUAAGUCUCGATT against Trpm3,1.35
10,GCUUAGACUCACCAAAGGCTT against Gpr26,1.11
11,GGUUUUAGAAGGGAAACAUTT against Ppp2r2c,-0.761
12,GGAAUGUUCUGUCGCUAUGTT against Nrp1,0.0552
13,GCUUGCAUGUACAGACAUUTT against Olfr517,1.3
14,GGAAAGUGUGUUCAUUAGUTT against Pla2g2d,-0.775
15,GGACUGUCAGUACUGUCAATT against E030025L21Rik,-0.201
16,GGAUGGUCAUAAGGAUCAATT against Gpr128,2.66 (active)
17,GGGAGAUCUUUAAGAGAAATT against Tcfap2a,-0.65
18,GCAGAGGAUAUAAAACAAGTT against Pde2a,0.234 (active)
19,GGAUUCCCUAUCCCAUACCTT against Araf1,4.36 (active)
20,GGCCAAAUUCUUCAGCAGATT against Rpl27a,-2.82
21,GGUAAUUUGUUUGUGGUGATT against Mtnr1b,-0.531
22,GGUCUCCACCUCCAUAUCCTT against Slc15a3,0.715
23,GGACAAGUUGUUGGACUACTT against Smarca3,1.04 (active)
24,GGGACCCUUCUACAAAAACTT against Pias3,2.3 (active)
25,GGCCCUUCCCAAAGUAUUATT against Mup3,0.32
26,GGAAAAUUGAGAUUUCUGCTT against 1110003E01Rik,1.52

row,Sequence,z-score
1,GGACUUGGAAGUAAUUUUCTT against C230071H18Rik,2.75
2,GGAACAUUACAAAAGCUCUTT against Slfn1,-0.715
3,GGCACACGGUUUUCAUUAATT against Pcdhb5,-0.354
4,GGUCCUUCCAUAGUGACGCTT against Igfbp7,0.24
5,GGAGGUUUUGAUGGACUGUTT against 2610528H13Rik,-0.424
6,GCUACUAUAUGCGUUUCUUTT against Fads2,1.88
7,GUUGAGGAUAACAUUGAACTT against MGC102419,-0.623
8,GGAAGUGUUUGAUGUCUUATT against Stk4,-1.1
9,GCCUUUUAGCUGUUCAGGATT against AI451557,-1.18
10,GGGUUUAAUCAUGAUAGAATT against E130014J05Rik,3.95 (active)
11,GGAUACAUUAAUUGUUUGGTT against AW011752,0.68
12,GCUAGAACAGCAAAAAAAATT against Scgb3a1,0.00969
13,CACUCUUGAUACAAAUGAGTT against Ifna6T,0.264
14,GGAAUUUUAGCGGAUGAUATT against Smarca3,1.54 (active)
15,GGGUUAUGUCUGUGGAGCUTT against Bcl2l2,1.54 (active)
16,GGAUUUGGCCAACUCACCCTT against Acpp,0.16 (active)
17,CGAUCUACAUCUGCAUCAUTT against Olfr1212,-0.961
18,GGAAGAGAGAUGGAAAAAATT against Gcnt1,-0.555
19,GGAAUUUGACAAACUCAGCTT against Rcn3,0.337
20,GGGACAUACAUAUCCUCCUTT against 1300013D05Rik,1.31
21,GCACUAGUUCUCAAUUUAATT against Antxr1,0.317
22,CCUAUGAAGCUCCAUUAUGTT against Madcam1,0.762
23,GGAAAGAAAAAAGAUGGUCTT against Riok1,-1.05
24,GGCCUAAAUUGACAAACUUTT against Mgea5,0.366
25,GGAACGAUCGAAACAAGAATT against Rarg,3.59 (active)
26,GCAGAUAUUCUCUGUGCAGTT against Ccnf,2.22

row,Sequence,z-score
1,GACGGUGGGACUCACUGUUTT against Ors6,-0.403
2,GGAAUUCAACUCAGAUAAGTT against C3,-0.52
3,GGCUCAAGGACAGAUGAUGTT against Tra1,-0.94
4,GGGAGAGUCAAAAAAAGAUTT against Khdrbs1,2.83 (active)
5,CCUGCACAGGAUAAUUAUGTT against Zfp426,1.21
6,GGCCCAUUUUGGUGUGCAUTT against Hyal3,-0.6
7,UCUGGAGUCUUAUCAAGGATT against 2210020M01Rik,-0.752
8,GGAUCUUGAAGACCAAAAATT against 9030409G11Rik,-0.527
9,GGUCUCAAUCAGAGUUACATT against D430030K24Rik,1.08 (active)
10,GGACAUAAGUGACAGACAUTT against Chrnb2,-1.32 (active)
11,GGCAUUUUUCUUCUCCAAATT against Clns1a,-0.934
12,CGAUCUUCCAAACCCUCUUTT against Dhh,-0.652
13,CCUUCUGUAGUUGGAAUCATT against 1110038F21Rik,-0.558
14,CGGACUCCUGACAUUAUAATT against Cd33,0.735
15,GCAUCUUCGAGGUUUCAAATT against BC006583,2.47
16,CCAUGACAUUUCCUAAGUUTT against B130022O04Rik,-2.2
17,GGAAAUCACCAGAGCUGAUTT against Atp6v0a2,1.56
18,GCCACCUCAAUGAAAGGAGTT against Slc23a1,0.609
19,GCAAGGUGCACCUAAAGCATT against Egr4,-2.04
20,GGUGAAGCUGAAACAACAUTT against BC020002,0.323
21,CCUUAAUAAACUAUGCUGCTT against 2810439M11Rik,-1.83
22,GCUAAUUUGACAAAGACGGTT against Bfsp2,1.26
23,GGUUGCACUUUUUCAUAGUTT against Bcl2l2,2.83 (active)
24,GGACUUGUGGCUGAAAACCTT against Slc22a7,0.176
25,GCAGCUCCAAAUCCUGUUCTT against Asb16,-1.78 (active)
26,GGGAAAAUGCUUUGUUGGATT against Rqcd1,1.97 (active)

row,Sequence,z-score
1,CGUGCUUAAGAGUCCACUATT against H3f3a,-1.43
2,GCAUUUCUUUCUUGCCUUCTT against Olfr1276,0.613
3,GACAUUUGUAUGCAGUCAUTT against V1ri9,0.237
4,CCAUAGCACUAAAUCAGAUTT against 4933421G18Rik,0.387
5,GGCAUAACUGAUCAUACGCTT against Foxp3,1.06
6,GGAGCCAUGACUUUUCACUTT against Sec22l1,0.164
7,GGUUGACACAGAUGAAGAGTT against Rdh9,-0.356
8,GGCAAUUGUUUUUAGAGAGTT against 2610510J17Rik,0.946
9,GGCUCCUUAAAGAUAUGUUTT against Nsmaf,0.332
10,GGGAUGUAUUAGUGAAAGGTT against Dm15,-0.213
11,GGGAUGAGUAUGCUUAUGGTT against Rgpr,0.176
12,GGACAUCCAUUCAAGGCCUTT against Rtn3,1.05
13,GCUUUUGAUCCACAGAUUUTT against Prss33,2.34 (active)
14,CCAUUACACAAAGUUUUGCTT against Stard6,0.874
15,GGAAAUGCUUCUGAGCUAGTT against 5830417C01Rik,0.677
16,GGCUGUGGACUUUUGUAAUTT against 3110002H16Rik,0.704
17,GGUUACCUGAGGUCAGUAGTT against Ifi1,-2.31
18,GGAAAUUUUGGAGAUGAUATT against 5730444A13Rik,-0.496
19,CCUCUCCAACAACCAACUATT against 2900010D03Rik,-1.42
20,GGCAUUCAAAAGGUAAAAUTT against Grid2,2.35 (active)
21,GAGAAUCCAGAACUCCAAUTT against Olfr952,-0.963
22,GGCUCUCUUAGUUGUAUCATT against Mrpl35,-1.03
23,GGAAAUUUCUUAGCACGAATT against Ppp4r1,0.667
24,GGGACUUCUUGUGAAUGGATT against Mobp,-0.971
25,GCCACCUUGUUUCUCGAACTT against 1810008A18Rik,0.925
26,GGCAAAGUGAUAUUUUCAATT against Slc6a12,1.85 (active)
